Compounds with a hit are over-represented: about 6.5% of the library has one in this group of screens.
Vaccinia mCherry: qHTS for Stage-Specific Inhibitors of Vaccinia Orthopoxvirus: mCherry Reporter Primary qHTS | Vaccinia virus mCherry reporter infection, fluorescence | hit rate 0.63% among 310,000 | Potency, µM (highest dose often 36.5 µM), for inactives: top-dose activity change, negative = inhibition, most hits filed as inhibitors; calls by dose curve; tested in A549 cells; note: potency is the fitted concentration of half-maximal effect; nearly all actives have a fitted effect of over 35% in size
Lassa entry inh: qHTS for Inhibitors of binding or entry into cells for Lassa Virus; hit rate 1.2% among 300,000; AID 540256, 2011; Lassa virus pseudotype entry inhibition, cell reporter; Potency, µM (doses to about 37.9 µM), inactives show at the highest dose activity change, negative = inhibition, most hits filed as inhibitors; calls by dose curve; tested in HEK293 cells; note: potency is the fitted concentration of half-maximal effect; nearly all actives have a fitted effect of over 50% in size
Marburg entry inh: qHTS for inhibitors of binding or entry into cells for Marburg Virus. hit rate 1.8% among 300,000. Potency, µM (highest dose often 37.8 µM), without a hit: at the highest dose activity change, negative = inhibition, most hits filed as inhibitors. Marburg virus pseudotyped entry inhibition, cell reporter. AID 540276, 2011; calls by dose curve; tested in HEK293 cells; note: potency is the fitted concentration of half-maximal effect
VACV Venus inh: qHTS for Stage-Specific Inhibitors of Vaccinia Orthopoxvirus: Venus Reporter Primary qHTS. Vaccinia virus Venus reporter expression, fluorescence. Potency, µM (titrated, usually from 36.5 µM), without a hit: top-dose activity change, negative = inhibition, usual class: inhibitors. hit rate 0.46% among 330,000; calls by dose curve; tested in A549 cells; note: potency is the fitted concentration of half-maximal effect; nearly all actives have a fitted effect of over 30% in size
HCMV antiviral: qHTS Assay for inhibitors of the human cytomegalovirus (HCMV); HFF cells, HCMV-luciferase reporter, 72 h; active compounds read low; activity change, negative = inhibition, % at 57.5 µM; hit rate 4.5% among 410,000; in the data active = activity change below about -60%; inconclusive = no clear call, values can overlap the other calls; inactive = above about -39%
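Human foreskin fibroblasts infected with luciferase-reporter HCMV at MOI 1 PFU/cell, compounds at two doses. Luciferase measured 72 h post infection; normalized to buffer-only basal and Salinomycin (10uM) controls.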
FMDV antiviral: High Throughput Screening for Foot and Mouth Disease Virus Antivirals; FMDV antiviral cell-based qHTS; Potency, µM (top dose mostly 57.9 µM), inactives show at the highest dose activity change, negative = inhibition, actives largely listed as inhibitors; hit rate 1.2% among 410,000; calls by dose curve; tested in HEK293T cells; note: read-out not given here; potency is the fitted concentration of half-maximal effect; nearly all actives have a fitted effect of over 45% in size
The depositor's hits bear a star; i = inactive; ? = inconclusive; nt = no result given; [ ] = dose if it differs, or a comment. % is set by controls: 0 for no effect and ±100 for the full control effect.

SMILES | Vaccinia mCherry | Lassa entry inh | Marburg entry inh | VACV Venus inh | HCMV antiviral | FMDV antiviral
Cc1cccc(N2CCN(C(=O)c3ccc4c(c3)N(Cc3cccc(Cl)c3)C(=O)c3ccccc3S4=O)CC2C)c1 (stereo not given) | -28% | ? | nt | -15% | -67* | -19%
Cc1ccc(-c2onc(C)c2C)cc1S(=O)(=O)N1CC(C)Oc2ccccc21 (stereo not given) | -6%[7.34 µM] | nt | nt | -7%[7.34 µM] | ? | ?
O=C(c1cc(N2C(=O)C3C4CCC(C4)C3C2=O)ccc1Cl)N1CCN(c2ccc(F)cc2)CC1 (stereo not given) | -4% | 5% | ? | -22% | 21 | 32µM*
CCOC(=O)C1NC2CCC(OCC)CC2C1CCCN1C(=O)C2=C(CCCC2)C1=O (stereo not given) | nt | nt | -4% | nt | nt | nt
C/C(CS(=O)(=O)c1ccc(Cl)c(Cl)c1)=N/NC(N)=S | -27% | -14% | 7%[46.1 µM] | -28% | -70* | 7%
C[C@@H]1C[C@H]2[C@@H]3CCC4=CC(=O)C=C[C@]4(C)[C@@]3(F)C(O)C[C@]2(C)[C@@]1(O)C(=O)CO (stereo not given in full) | -23% | nt | nt | -14% | nt | nt
COc1cccc(C(=O)Nc2ccc(NC(=O)c3ccc(C(C)(C)C)cc3)cc2)c1 | -4% | 6%[46.1 µM] | nt | -17% | -97* | -21%
CCN(CC)CCC(O)(c1ccccc1)C1CCCCC1 (stereo not given) | nt | nt | nt | nt | 32 | -17%
CC1(C)CC(=O)C=C(N2CCN(C3=CC(=O)CC(C)(C)C3)CC2)C1 | nt | nt | 2% | nt | nt | nt
Cc1ccc(OCC(=O)c2cc(C)n(C3CC3)c2C)c([N+](=O)[O-])n1 | -21% | -5% | 19% | -7% | -64* | 23%
CC(O)(COc1ccccc1)c1ccc2c(c1)CN(Cc1ccccn1)CCO2 (stereo not given) | -9% | nt | nt | -5% | nt | -4%
O=C(NC(c1ccccc1)c1cc(Cl)c2cccnc2c1O)c1cccnc1 (stereo not given) | nt | -14% | -23% | nt | -100* | nt
CN(CC1CCCO1)S(=O)(=O)c1ccc(C(=O)Nc2nc(-c3ccccn3)cs2)cc1 (stereo not given) | ? | ? | ? | ? | nt | 28µM*
Cc1noc(C)c1-c1cc(NC2CCNCC2)ncn1 | nt | nt | nt | nt | nt | -18%
OC(COc1ccc(CNCCc2ccc(C(F)(F)F)cc2)cc1)CN1CCCCC1 (stereo not given) | -13% | ? | ? | 10% | -80* | -22%
COc1ccc2nc(C)cc(SCC(=O)N/N=C/c3cccc4ccccc34)c2c1 | nt | 13µM* | ? | nt | -68* | -20%
CC(O)(C#CCN1CCCCCC1)c1ccccc1 (stereo not given) | 3% | 3% | -1%[46.1 µM] | -2% | -102* | -6%
COC(=O)CCCn1c(C)cc(C(=O)CCl)c1C | ? | ? | ? | ? | 15 | 28µM*
O=C(OCc1cn([C@@H]2C[C@H](c3ccccc3)N(CC3CCCCC3)C[C@@H]2O)nn1)c1ccccc1 | nt | -9%[46.1 µM] | nt | nt | nt | nt
COC(=O)c1ccc(NC(=O)C(=O)NCC(c2cccnc2)N2CCN(c3ccccc3)CC2)cc1 (stereo not given) | -17% | -9%[46.1 µM] | nt | -17% | ? | -9%
N#CCCn1c(=O)c(-c2ccc(F)cc2)nc2cnc(N3CCNCC3)nc21 | nt | nt | nt | nt | nt | -19%
CCOc1ccc(C(=O)O/N=C(\N)c2ccccn2)cc1 | nt | nt | nt | nt | -91* | 10µM*
Cc1ccc(NC(=S)Nc2ccc(Cl)c(Cl)c2)c(OC(F)F)c1 | i | 2% | ? | ? | -75* | ?
CCOc1c(Br)cc(CNc2ccc3c(c2)OCCO3)cc1OC | ? | -7% | ? | ? | -82* | 25µM*
COC(=O)C1=C(C)N(Cc2ccccc2)C(=S)NC1c1ccc(Br)cc1 (stereo not given) | nt | ? | -36%[14.2 µM] | nt | 2 | nt
SMILES | Vaccinia mCherry | Lassa entry inh | Marburg entry inh | VACV Venus inh | HCMV antiviral | FMDV antiviral
CCc1c(C)c(C#N)c2[nH]c3ccccc3n2c1=S | -8% | ? | 2%[46.1 µM] | 6% | -102* | ?
Cc1cc(=O)n2c3ccccc3n(CC(O)CN3CCCCC3)c2c1C#N (stereo not given) | 13% | 8% | ? | -6% | -87* | nt
COc1ccccc1C(=O)Nc1c(C(=O)c2ccccc2)oc2ccccc12 | -7% | -17%[46.1 µM] | -17%[46.1 µM] | 4% | -16 | -6%
COc1cccc(C(=O)NC(=S)Nc2ccc(N3CCCC3)cc2)c1 | nt | ? | -5% | -11% | 17 | ?
O=C(COC(=O)/C=C/c1cccc(Br)c1)NC1CCCC1 | -9% | 8%[46.1 µM] | -3%[46.1 µM] | -1% | -100* | -3%
CCOc1cccc(NC(=O)c2sc3nc(-c4ccc(F)cc4)ccc3c2N)c1 | -6% | 16%[46.1 µM] | ? | 1% | -12 | -4%
CCn1c2ccccc2c2cc(C3C(C#N)=C(N)Oc4n[nH]c(COC)c43)ccc21 (stereo not given) | -25% | ? | 5.2µM* | -20% | -32 | ?
Cc1ccccc1-c1ccc2c(c1)O[C@@H](CN(C)C(=O)Nc1ccc(C(F)(F)F)cc1)[C@H](C)CN([C@@H](C)CO)S2(=O)=O | ? | nt | nt | ? | -76* | -24%
COc1cc2c(cc1Nc1nc(Nc3ccsc3C(N)=O)c3cc[nH]c3n1)N(C(=O)CN(C)C)CCC2 | nt | 0.07µM* | nt | nt | nt | nt
Cc1ncc(-c2ccc(F)cc2)c(C2CCCN(Cc3cccc(O)c3)C2)n1 (stereo not given) | i | nt | nt | -14% | nt | -11%
CC(C)c1ccc(NC(=O)C2CCN(S(=O)(=O)c3ccc4c(c3)NC(=O)CO4)CC2)cc1 | nt | nt | nt | nt | -68* | ?
C[C@@H]1[C@H](c2ccccc2)OCCS(=O)(=O)N1Cc1ccc(Cl)cc1 | -29% | nt | nt | -24% | nt | nt
Cc1c(-c2ccccc2)n(-c2ccc(Cl)cc2)c2nc3c(c(=O)n(C)c(=O)n3C)n12 | -2% | 2%[46.1 µM] | nt | 0% | 11 | -13%
CCCCC(=O)OC1=C(C(=O)c2ccccc2)N(CC)S(=O)(=O)c2ccccc21 | -15% | -11%[46.1 µM] | ? | -11% | ? | -25%
COc1ccc(C(=O)NCc2ccc(C)cc2)cc1S(=O)(=O)N1CCCc2ccccc21 | ? | -27% | ? | -27% | -72* | 40%
COc1cccc(-c2csc3ncnc(Sc4nnnn4C)c23)c1 | nt | nt | nt | nt | -99* | 20µM*
Cc1nn(C)cc1CN1CCOc2ccc(C(C)(O)COc3ccccc3)cc2C1 (stereo not given) | -4% | nt | nt | ? | nt | -10%
CC1CCc2c(sc(NC(=O)c3cc(-c4ccc(F)cc4)on3)c2C(N)=O)C1 (stereo not given) | -3% | -8%[46.1 µM] | 1%[46.1 µM] | 3% | -6 | 2%
CN(C)c1cc(NC(=O)CN2CCCC2)c2ccccc2n1 | 7% | 6%[46.1 µM] | 10µM* | -2% | -5 | -10%
Nc1cccc(O)c1 | -23% | nt | nt | -16% | -1 | -13%
COc1ccc(CCN(C)CCCC(C#N)(c2cc(OC)c(OC)c(OC)c2)C(C)C)cc1OC (stereo not given) | -3% | ? | 8.9µM* | -16% | -32 | 0%
c1ccc(Cc2nnc(N3CCCCC3)c3ccccc23)cc1 | -19% | 3% | -1%[46.1 µM] | -13% | -5 | -12%
Cc1cccc(NC(=O)[C@H](Cc2c[nH]c3ccccc23)NC(=O)[C@@H]2Cc3ccccc3CN2)c1 | 11µM* | nt | nt | 33% | nt | -4%
CC(=O)c1ccc(C(=O)N(CCCN(C)C)c2nc3c(C)c(C)ccc3s2)cc1 | -11% | ? | nt | -15% | -4 | -22%
C[C@@H]1COc2cc(N3CCOCC3)ccc2S(=O)(=O)N1 | nt | nt | nt | nt | 15 | nt
CSc1c(CC(=O)NCCCO)n(Cc2ccccc2)c2ccccc12 | nt | nt | nt | nt | 24 | ?
Cc1oc(-c2ccccc2F)nc1CS(=O)(=O)CC(=O)N1CCN(c2ccccc2)CC1 | ? | 6%[46.1 µM] | -6%[46.1 µM] | ? | -19 | 25µM*
O=C(CN1C(=O)c2ccccc2C1=O)Oc1ccc(Cl)cc1 | i | 7%[46.1 µM] | -3%[46.1 µM] | -15% | -5 | -12%
Cc1ccc(C)n1C1C(=O)N(Cc2ccc(C(F)(F)F)cc2)c2c(F)cccc21 (stereo not given) | nt | nt | nt | nt | -35 | nt

Bioassay records (PubChem BioAssay)
